# PNC assembly inh: inhibitors of perinucleolar compartment assembly; PC3M PTB-GFP, PNC prevalence imaging, 16 h; hits give low values; activity change (PNC), negative = inhibition, % at 10 µM; 140,000 compounds, 3.1% hits;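 active means readout at or below -70, meaning at least 70% loss of cells showing the perinucleolar compartment, a nuclear body marking cancer cells; inconclusive means readout between -30 and a set limit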;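 further: plate controls were DMSO wells for no effect and camptothecin positive control wells for full effect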
#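 PC3M cells stably expressing PTB-GFP, 750–1000 cells/well, treated 16 h at 37 °C with compound (23 nl of library stock), in duplicate. After paraformaldehyde fixation and Hoechst stain, imaged at 20x; PNC prevalence scored by image analysis.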
# IMPase cell inh: cell-permeable inhibitors of inositol monophosphatase (IMPase); P97697; CHO-M1 cells, IP1 accumulation, HTRF TR-FRET ratio; inhibition (IP1 accumulation), % at 46.1 µM; 120,000 tested, under 10 active; AID 901; active means well fitted curve in the direction sought with a large enough effect in the signal ratio, not every such curve was filed as active; inconclusive means small, poorly fitted or top-dose-only effect, or a change in a side signal; inactive means no such curve, though single readings can be large or run the other way; the % refers to the signal ratio;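 further: cells stimulated with carbachol in lithium chloride buffer; plate controls were DMSO basal wells for no effect and reference inhibitor wells for full effect; higher means more IMPase inhibition seen as more IP1 and lower FRET ratio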
# Target sequence (P97697 whole entry, looked up): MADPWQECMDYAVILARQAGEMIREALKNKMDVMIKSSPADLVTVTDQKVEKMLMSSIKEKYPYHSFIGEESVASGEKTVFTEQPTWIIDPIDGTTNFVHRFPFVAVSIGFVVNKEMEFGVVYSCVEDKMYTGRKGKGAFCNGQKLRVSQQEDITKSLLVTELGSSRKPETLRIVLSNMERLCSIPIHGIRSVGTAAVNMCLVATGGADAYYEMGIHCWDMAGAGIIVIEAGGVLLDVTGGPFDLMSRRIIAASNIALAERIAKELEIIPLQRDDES
#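 Measured: the HTRF emission ratio (665/620 nm) plus the 620 nm donor channel, each fitted to the Hill equation to give AC50. Cells were CHO-M1 given compounds up to 46 uM and a 30 min carbachol stimulation at 37C.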
# LMNA splice mod: changes lamin A minigene splicing in HeLa cells; HeLa LMNA splicing GFP/RFP minigene ratio, 48 h; Potency, µM (series often up to 46.1 µM), inactives show top-dose ratio change, negative = inhibition, most hits filed as inhibitors; 200,000 compounds, 0.01% hits; AID 1487; active means well fitted inhibition curve with a large enough effect in the signal ratio, with a control signal flat, not every such curve was filed as active; inconclusive means small, poorly fitted or top-dose-only effect, or effect the other way, or a change in a side signal; the % refers to the signal ratio; further: potency means the concentration at half of the fitted maximal effect
#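 Read-out is the ratio of GFP to DsRed2 object intensity, acquired by 488 nm laser-scanning cytometry on HeLa lamin A-EGFP minigene reporter cells. Compound incubation 48 hrs at 37 °C in Opti-MEM with 2% FBS; DMSO 0.5% final.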
# KinaseGlo FLuc: Kinase-Glo luciferase inhibition (counter-screen). Q27757. Kinase-Glo luciferase, ATP luminescence, 8 min. Potency, µM (titrated, usually from 38.3 µM), inactives show top-dose activity change, negative = inhibition, most hits filed as inhibitors. 200,000 compounds, 0.28% hits; active means well fitted inhibition curve with a large enough effect; inconclusive means small, poorly fitted or top-dose-only effect; further: potency means the concentration at half of the fitted maximal effect; nearly all actives have a fitted effect of over 60% in size
#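 Light output from Kinase-Glo luciferase with luciferin and 10 uM ATP in 50 mM imidazole pH 7.2, KCl, MgCl2, Tween 20, BSA; compound pin-delivered, 8-min ambient incubation, then luminescence read.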
# HPGD block: blocks human HPGD enzyme activity | purified HPGD, NADH fluorescence kinetic, PGE2 substrate | Potency, µM, inactives show at the top dose activity change, negative = inhibition, hits mostly inhibitors | 150,000 compounds, 4.3% hits; further: potency means the concentration at half of the fitted maximal effect
# Target sequence (P15428 whole entry, looked up): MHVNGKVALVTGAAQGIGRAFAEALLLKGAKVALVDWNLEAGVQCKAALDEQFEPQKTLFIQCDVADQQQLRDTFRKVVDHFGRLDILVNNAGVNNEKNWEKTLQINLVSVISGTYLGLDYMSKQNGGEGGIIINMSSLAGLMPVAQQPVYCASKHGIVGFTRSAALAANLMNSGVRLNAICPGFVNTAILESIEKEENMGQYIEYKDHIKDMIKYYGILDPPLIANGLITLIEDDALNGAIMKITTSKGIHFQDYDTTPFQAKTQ
#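 NADH formation kinetics: reaction with 30 uM PGE2 and 1 mM NAD+ (final), 20 nM enzyme, Tris-HCl pH 8 with Tween 20, after 15 min compound preincubation at room temperature. Fluorescence change, last versus first of five reads.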
# ALDH1A1 inh: blocks purified human ALDH1A1 activity; P00352; Purified ALDH1A1, NADH fluorescence, propionaldehyde substrate; Potency, µM (top dose mostly 75.3 µM), for the others: at the top dose activity, negative = inhibition, actives largely listed as inhibitors; 220,000 compounds, 7.3% hits;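 further: potency means the concentration at half of the fitted maximal effect; plate controls were no enzyme wells and a reference inhibitor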
# Starred values were filed as active, the others as inactive; u = inconclusive; x = no result given; [ ] = dose if it differs, or a comment. In the library only some 10% were active in any assay of this set; here they are far more common. Unless noted, the call rests on the fitted dose curve; in most records, active means well fitted inhibition curve with a large enough effect (not every such curve was filed as active); inconclusive means small, poorly fitted or top-dose-only effect, or another doubt; inactive means no such curve, though single readings can be large or run the other way. Unless noted, on the % scale 0 is the no-effect control and ±100 the full control effect.
SMILES,PNC assembly inh,IMPase cell inh,LMNA splice mod,KinaseGlo FLuc,HPGD block,ALDH1A1 inh
Cc1cc(C)nc(SCC(=O)Nc2ncc(C(F)(F)F)cc2Cl)n1,-25.2,3.0,-8.9%,3.2%,-6.3%,9.7%
Cc1ccc(S(=O)(=O)CCC(=O)Nc2ccc(Br)cc2C)cc1,x,x,-6.9%[46 µM],x,x,x
COc1ccccc1C1C2=C(CC(C)(C)CC2=O)Nc2nnnn21 (centres undefined),u,-3.1,-12.2%,0.1%,-12.4%,25.1µM*
COc1ccc(N2C(=O)CC(Sc3nnc(-c4ccccc4)o3)C2=O)cc1 (centres undefined),u,u,2.5%,14.7%,22.4µM*,1.78µM*
O=C(CCSc1ccccc1)NCC1CCCO1 (centres undefined),u,7.5,-8.0%,-3.5%,15.8µM*,-1.7%
O=C(CCS(=O)(=O)c1ccc(Cl)cc1)NCCc1c[nH]c2ccccc12,x,x,-13.8%[46 µM],4.7%,x,28.2µM*
COc1ccc(C)cc1NC(=O)C(Sc1nncn1C)c1ccccc1 (centres undefined),x,x,x,1.2%,x,-13.1%
O=C(NNC(=O)C1CCN(Cc2ccc(F)cc2Cl)CC1)Nc1ccc([N+](=O)[O-])cc1,x,x,9.0%[46 µM],-1.5%,x,-6.9%
Nc1c(C(=O)NCC2CCCO2)sc(=S)n1-c1ccccc1 (centres undefined),-3.2,5.2,-3.3%,-3.1%,25.1µM*,14.1µM*
O=C(CCSc1ccc(Cl)cc1)NN=C1CCCCCC1,x,x,x,15.7%,x,11.2µM*
CC(C)C(=O)Nc1ccc(C(=O)NNC(=O)CCc2ccccc2)cc1,-12.6,x,-2.6%,-3.5%,-12.3%,2.0%
CCCCNc1nc(C)nc2c1nc(-c1ccccc1)n2CCCN(CC)CC,x,x,x,-3.9%,u,u
CCN(CC)c1ccc(C=Nc2cc(C)cc(C)c2)c(O)c1,-22.7,x,-2.1%,-0.7%,-23.5%,14.1µM*
CCc1ccc(CC2S/C(=C(\C#N)C(C)=O)NC2=O)cc1 (centres undefined),-11.3,6.2,u,1.0%,u,-14.7%
COc1cccc(Oc2cn[nH]c2-c2ccc(O)cc2O)c1,-86.1*,0.6,u,-1.0%,-22.0%,u
Cc1[nH]c(-c2ccc3c(c2)OCO3)nc1C(=O)O,u,-6.9,6.0%,11.2µM*,u,u
CN(CCc1ccccn1)C1CC(=O)N(c2ccc(Cl)cc2)C1=O (centres undefined),6.1,-0.9,7.6%,-1.1%,-22.1%,25.1µM*
O=C(CN1CCN(C(=O)c2ccco2)CC1)Nc1cc(Cl)ccc1Cl,12.1,3.1,-1.4%,-1.1%,-7.7%,-9.4%
S=c1[nH]nc(CNc2ccc(Cl)cc2)n1Cc1ccccc1,x,x,3.3%[46 µM],-0.1%,x,10.5%
Cc1ccc(C(=O)NC2=NC(c3ccc(C)cc3)CC(=O)N2)cc1 (centres undefined),x,x,16.9%[46 µM],x,x,x
COc1cc([N+](=O)[O-])ccc1NC(=O)C[n+]1ccccc1,-1.0,9.6,1.5%,1.5%,-4.0%,14.1µM*
CC(C)(C)c1ccc(OC(=O)c2ccc3nsnc3c2)cc1,u,1.6,-0.5%,-4.8%,-28.5%,-18.4%
CCC(CO)NC(=O)c1ccc(-c2nn(C)c(=O)c3ccccc23)cc1 (centres undefined),-11.6,-5.0,1.9%,2.6%,31.6µM*,11.8%
CCOC(=O)C1=C(C)Nc2ccccc2N=C1NC(=O)C(c1ccccc1)c1ccccc1,x,x,x,-1.7%,x,0.141µM*
N[C@H](Cn1ccc(=O)n(Cc2ccccc2C(=O)O)c1=O)C(=O)O,x,-4.1,x,-0.4%,-8.4%,-1.6%
SMILES,PNC assembly inh,IMPase cell inh,LMNA splice mod,KinaseGlo FLuc,HPGD block,ALDH1A1 inh
O=C(NCc1ccccc1)c1nc[nH]c1C(=O)NCc1ccccc1,x,x,1.7%[46 µM],-0.5%,x,2.51µM*
O=C1/C(=C\c2ccc(-c3ccccc3[N+](=O)[O-])o2)C(c2ccccc2)=NN1c1ccccc1,-85.9*,1.5,u,-9.2%,u,-10.5%
O=C(Nc1ccc(C(=O)N2CCN(c3ccccc3F)CC2)cc1)c1nsc2ccccc12,x,x,-13.3%[46 µM],x,x,x
CC(=O)Nc1ccc(-c2cn3ccsc3n2)cc1,u,0.9,-6.1%,-9.2%,-8.3%,0.7%
Nc1ncnc2c1ncn2[C@@H]1O[C@@H](COP(=O)(O)OP(=O)(O)OP(=O)(O)OP(=O)(O)OC[C@@H]2O[C@@H](n3cnc4c(N)ncnc43)[C@@H](O)[C@H]2O)[C@H](O)[C@@H]1O,x,1.0,x,x,x,x
CCCOc1ccc(N2C(=O)CC(SC(=N)N3N=C(c4ccccc4)CC3c3ccccc3)C2=O)cc1 (centres undefined),x,x,x,2.2%,x,u
CC(C)(C)c1ccc(NC(=S)NCc2cccs2)cc1,-6.8,-3.6,u,-4.2%,-10.7%,-1.1%
Fc1ccc(-n2c(Cc3ccccc3)nnc2SCc2nc(-c3cccs3)no2)cc1,u,1.6,-11.3%,-1.5%,-17.9%,14.1µM*
O=C(CSc1nnnn1-c1ccccc1)CC(=O)Nc1ccc(Cl)cc1,34.7,-2.0,u,0.4%,-30.9%,2.24µM*
O=C(CSc1nc(O)c(C2CCCCC2)c(=O)[nH]1)Nc1ccc(Cl)cc1,-111.9*,5.8,u,0.1%,-6.3%,-1.1%
COc1ccc2c(c1)C(=O)[C@@H](OC(=O)N[C@H]1CCCc3ccccc31)[C@H](c1ccc(OC)c(Br)c1)O2,x,x,x,-1.1%,-9.0%,12.6µM*
OC[C@@H]1O[C@@H](n2cnc3c(NC4CCCC4)ncnc32)[C@@H](O)[C@H]1O,x,17.6,x,x,x,x
Cc1ccc(S(=O)(=O)c2cn(Cc3cccc(F)c3)c3cc(N4CCCC4)c(F)cc3c2=O)cc1,x,x,4.8%[46 µM],x,x,x
Cc1ccc(-n2nnnc2Sc2ccc(S(=O)(=O)NCCN(C)C)cc2[N+](=O)[O-])cc1,21.9,x,u,-5.2%,-21.8%,u
COC(=O)CNC(c1ccccc1)c1cc(Br)ccc1NC(=O)CCN1CCOCC1 (centres undefined),-9.2,11.9,u,1.5%,u,-0.8%
O=C(CCl)Nc1ccc(Oc2cnc3ccccc3n2)cc1,7.4,4.0,u,-3.1%,-16.0%,0.112µM*
O=C1C(c2cc(=O)c3ccccc3[nH]2)=C(O)c2ccccc21,26.4,x,u,-19.0%,14.1µM*,-7.3%
COc1ccc2cc(CN(Cc3ccco3)Cc3nnnn3C3CCCCC3)c(=O)[nH]c2c1,4.4,1.1,u,0.8%,-10.8%,7.94µM*
COc1ccc2ccccc2c1/C=N/NC(=O)c1cccc(Br)c1,-17.2,x,5.2%,-6.3%,-17.1%,-3.3%
O=C(CN1C(=O)CSc2ccccc21)N1CCc2ccccc21,-89.8*,11.0,-6.6%,-3.4%,-5.0%,-9.2%
CCOC(=O)c1nnn(-c2nonc2N)c1CN1CCCCCC1,2.1,-2.9,-1.1%,1.0%,-5.8%,2.24µM*
CCOc1ncccc1C(=O)NCc1ccc(C)cc1,u,7.6,-1.0%,-0.8%,15.8µM*,-0.5%
O=C(CSc1nc2[nH]ncc2c(=O)n1-c1ccccc1)NCCc1ccccc1,x,x,-1.3%[9.22 µM],4.5%,x,u
Cc1cccc(NC(=O)C2C3C=CC(C4CC34)C2C(=O)O)c1 (centres undefined),-118.8*,28.9,-9.1%,-2.4%,-21.3%,-7.5%
Cc1[nH][nH]c(=O)c1C(c1c(C)[nH][nH]c1=O)c1cn(Cc2cccc3ccccc23)c2ccccc12,-15.5,10.9,0.5%,-3.1%,-10.2%,0.316µM*
CCOC(=O)CSc1nc2c(sc(=S)n2-c2ccc(OCC)cc2)c(=O)[nH]1,x,x,x,-0.3%,x,u

# Compound activity deposited in PubChem by National Center for Advancing Translational Sciences (NCATS).
